Test results published in PubChem BioAssay (NCATS).
Inconclusive results are not listed. A number with no mark means an inactive call. Calls of active or inactive are those of the source. Calls follow the shape of the dose curve; as a rule, active = well fitted cell-killing curve with a large enough effect; inconclusive = small, poorly fitted or top-dose-only effect; inactive = no such curve, though single readings can be large or run the other way.

experiment: qHTS of pediatric cancer cell lines to identify multiple opportunities for drug repurposing: Primary screen for Saos-2 cells (AID 1347097); conditions: Saos-2 viability, CellTiter-Glo ATP luminescence, 48 h; series mostly up to 46 µM; activity change, negative = cytotoxic: at the top concentration; also: nearly all actives have a fitted effect of over 40% in size
From the text: Drug repurposing or repositioning has been offered as a strategy for drug development in oncology programs. This approach has special potential for childhood cancers and other rare or orphan diseases, where the expected return on new drug development has been a disincentive to pharmaceuticals. […] In this project we exploit the poly-pharmacology of drugs to discover new indications via phenotypic screening of a panel of 19 well-characterized cell lines derived from solid tumors seen in children and adolescents. The goal is to identify approved drugs with previously unrecognized anticancer properties that has the potential to reveal new mechanisms and biological processes involved in carcinogenesis or drug resistance. We employed a titration-based paradigm (quantitative high-throughput screening or qHTS), where all compounds were tested at multiple concentrations for their effect on cell viability. Concentration-response curves (CRCs) were derived directly from the primary screen, and both potency and efficacy values were used to identify compounds with robust bioactivity profiles. We screened the NIH Chemical Genomics Center (NCGC) Pharmaceutical Collection (NPC) and Mechanism Interrogation Plate (MIPE) small molecule collections of approved and investigational compounds against these cell lines; and measured metabolically active cells after 48 hours of compound treatment as a proxy for cell viability. […] Assay Submitter: Nathalia J. Martinez, National Center for Advancing Translational Sciences, National Institutes of Health, Rockville, MD, USA; email: natalia.martinez@nih.gov Shen, M et al. Quantitative high-throughput phenotypic screening of pediatric cancer cell lines identifies multiple opportunities for drug repurposing. Oncotarget 2017 Dec 19;9(4):4758-4772. PMID 29435139.
The cells were obtained from University of North Carolina (UNC), Pediatric Preclinical Testing Program (PPT), and Coriell Institute (CI). qHTS cell viability assay: Cells were assayed in growth media at a density of 500-1,000 cells/well. Five microliters of cells were dispensed into 1,536-well, white, solid-bottom, TC-treated plates (Greiner Bio One) using a multidrop dispenser and incubated at 37 degrees C, 5% CO2, under a humidified atmosphere for 5 hours. Twenty-three nanoliters of compounds and controls (neutral control DMSO or positive control bortezomib at final concentration of 2.3 µM) were subsequently transferred by Kalypsys pintool. For primary screens, the MIPE collection was tested at 11-point dilutions (final concentrations range from 0.78 nM to 46 µM) and the NPC collection at 8-point dilutions (final concentrations range from 0.59 nM to 46 µM). Compounds tested in follow-up screens were assayed at 11-point dilutions. Cells were incubated for 48 hours, followed by addition of 3 µL of CellTiter-Glo (Promega). After a 15 min incubation at room temperature, samples were analyzed for luminescence intensity using a ViewLux High-throughput CCD imager equipped with clear filters.
% is scaled to controls: 0 for no effect and ±100 for the full control effect; potency is read from the fitted curve at half-maximal effect.

**Q.** Which “activity change, negative = cytotoxic” value does the source give for Cc1ccc(C(C)C)cc2c(C)ccc1-2 here?
**A.** 23.8%

**Q.** With OCC(O)CN1CCN(c2ccccc2)CC1 (stereo not given) as the molecule, how does the “activity change, negative = cytotoxic” value read?
**A.** -22.4%

**Q.** With CSc1ccc2c(c1)N(CCC1CCCCN1C)c1ccccc1S2 (stereo not given) as the molecule, how does the Potency read?
**A.** 23.7 µM (active)

**Q.** Which “activity change, negative = cytotoxic” value does the source give for CCCn1cnc2c1c(=O)n(CCCCC(C)=O)c(=O)n2C here?
**A.** -10.9%

**Q.** For Nc1nc2c(ncn2CCC(CO)CO)c(=O)[nH]1, which “activity change, negative = cytotoxic” value is on record?
**A.** -20.2%

**Q.** For C[C@@H]1CN(c2c(F)c(F)c3c(=O)c(C(=O)O)cn(C4CC4)c3c2F)C[C@H](C)N1, which “activity change, negative = cytotoxic” value is on record?
**A.** 35.9% [at 16.1 µM]

**Q.** For CCN(CC)C(C)CN1c2ccccc2Sc2ccccc21 (stereo not given), which “activity change, negative = cytotoxic” value is on record?
**A.** 10.2%

**Q.** With COc1ccc2c(c1)C(=O)N(CCc1ccc(S(=O)(=O)NC(=O)NC3CCCCC3)cc1)C(=O)C2(C)C as the molecule, how does the “activity change, negative = cytotoxic” value read?
**A.** 4.77%

**Q.** Which Potency does the source give for Cc1c(O)cccc1C(=O)N[C@@H](CSc1ccccc1)[C@H](O)CN1C[C@H]2CCCC[C@H]2C[C@H]1C(=O)NC(C)(C)C here?
**A.** 26.6 µM (active)

**Q.** With CC(COc1ccccc1)NC(C)C(O)c1ccc(O)cc1 (stereo not given) as the molecule, how does the “activity change, negative = cytotoxic” value read?
**A.** 16.9%

**Q.** Which “activity change, negative = cytotoxic” value does the source give for CC[C@@]1(c2ccccc2)NC(=O)N(C)C1=O here?
**A.** -0.827%

**Q.** With Cn1c(=O)c2c(ncn2CC2OCCO2)n(C)c1=O as the molecule, how does the “activity change, negative = cytotoxic” value read?
**A.** 11.6%

**Q.** Which “activity change, negative = cytotoxic” value does the source give for C[C@]12C[C@H](O)[C@H]3[C@@H](CCC4=CC(=O)CC[C@@]43C)[C@@H]1CC[C@@H]2C(=O)CO here?
**A.** -7.05%

**Q.** For CC(C)(C)NCC(O)COc1ccc(NC(=O)NC2CCCCC2)cc1 (stereo not given), which “activity change, negative = cytotoxic” value is on record?
**A.** 16.3%

**Q.** Which “activity change, negative = cytotoxic” value does the source give for COc1ccc2cc1Oc1cc3c(cc1OC)CC[N+](C)(C)[C@H]3Cc1ccc(cc1)Oc1c(OC)c(OC)cc3c1[C@@H](C2)[N+](C)(C)CC3 here?
**A.** 24.4%

**Q.** For CCCc1c(OCCCCc2nn[nH]n2)ccc(C(C)=O)c1O, which “activity change, negative = cytotoxic” value is on record?
**A.** -1.2%

**Q.** For C[C@H]1O[C@H](O[C@H]2[C@H](O)[C@@H](O)[C@@H](O[C@H]3[C@H](O)[C@@H](O)[C@H](O)O[C@@H]3CO)O[C@@H]2CO)[C@H](O)[C@@H](O)[C@@H]1N[C@H]1C=C(CO)[C@@H](O)[C@H](O)[C@H]1O, which “activity change, negative = cytotoxic” value is on record?
**A.** 6.99%

**Q.** For CN(C)CCOC(C)(c1ccccc1)c1ccccn1 (stereo not given), which “activity change, negative = cytotoxic” value is on record?
**A.** 22.3%

**Q.** Which “activity change, negative = cytotoxic” value does the source give for O=S(=O)(O)c1cc(I)c(O)c2ncccc12 here?
**A.** -8.68%

**Q.** With OCc1cc(C(O)CNCCCCCCOCCCCc2ccccc2)ccc1O (stereo not given) as the molecule, how does the “activity change, negative = cytotoxic” value read?
**A.** -28.4%

**Q.** With CC[N+](CC)(CC)CCOc1ccc(/C=C/c2ccccc2)cc1 as the molecule, how does the Potency read?
**A.** 23.7 µM (active)

**Q.** Which “activity change, negative = cytotoxic” value does the source give for C[C@@H](O)[C@H](N)C(=O)O here?
**A.** 0.868% [at 16.1 µM]

**Q.** For O=C(O)Cc1sc(-c2ccccc2)nc1-c1ccc(Cl)cc1, which “activity change, negative = cytotoxic” value is on record?
**A.** -14.5%

**Q.** Which “activity change, negative = cytotoxic” value does the source give for N[C@H](C(=O)O)c1ccc(O)cc1 here?
**A.** 5.49% [at 16.1 µM]

**Q.** Which activity change, negative = cytotoxic does the source give for C[C@](N)(Cc1ccc(O)cc1)C(=O)O here?
**A.** -22.2% [at 4.84 µM]

**Q.** With Cc1cc(CC(=O)O)n(C)c1C(=O)c1ccc(Cl)cc1 as the molecule, how does the “activity change, negative = cytotoxic” value read?
**A.** 5.83%

**Q.** With NS(=O)(=O)c1cc2c(cc1C(F)(F)F)NC(Cc1ccccc1)NS2(=O)=O (stereo not given) as the molecule, how does the “activity change, negative = cytotoxic” value read?
**A.** -20.8%

**Q.** For CCN(CC)CCNC(C(=O)OCCC(C)C)c1ccccc1 (stereo not given), which “activity change, negative = cytotoxic” value is on record?
**A.** -0.441%

**Q.** With Nc1ccc(S(=O)(=O)Nc2ccc(Cl)nn2)cc1 as the molecule, how does the “activity change, negative = cytotoxic” value read?
**A.** -3.04%

**Q.** For Cn1cc[nH]c1=S, which “activity change, negative = cytotoxic” value is on record?
**A.** 12.6%

**Q.** For C[C@H](NC(CCc1ccccc1)C(=O)O)C(=O)N1CCC[C@H]1C(=O)O (stereo not given in full), which “activity change, negative = cytotoxic” value is on record?
**A.** -0.119%

**Q.** Which “activity change, negative = cytotoxic” value does the source give for CC(O)CN(CCN(CC(C)O)CC(C)O)CC(C)O (stereo not given) here?
**A.** 12.7%

**Q.** Which “activity change, negative = cytotoxic” value does the source give for CCCCN(CCCC)CCCOC(=O)c1ccc(N)cc1 here?
**A.** -6.34%

**Q.** With O=C(O)CC(O)C(=O)O (stereo not given) as the molecule, how does the “activity change, negative = cytotoxic” value read?
**A.** 24.7%

**Q.** For CC1=C(CC(=O)O)c2cc(F)ccc2/C1=C\c1ccc(S(C)=O)cc1 (stereo not given), which “activity change, negative = cytotoxic” value is on record?
**A.** -15.6%

**Q.** Which “activity change, negative = cytotoxic” value does the source give for CC1(C)OC(=O)NC1=O here?
**A.** 8.64%

**Q.** Which “activity change, negative = cytotoxic” value does the source give for Oc1cccc(O)c1 here?
**A.** 3.67%

**Q.** With CN(C)CCCO[C@@H]1[C@H]2OC(C)(C)O[C@H]2O[C@@H]1C(O)CO (stereo not given in full) as the molecule, how does the “activity change, negative = cytotoxic” value read?
**A.** -7.69%

**Q.** Which “activity change, negative = cytotoxic” value does the source give for O=C1O[C@H]([C@@H](O)CO)C(O)=C1O here?
**A.** 7.78%

**Q.** For CCOC(=O)[C@H](CCc1ccccc1)N[C@@H](C)C(=O)N1C(=O)N(C)C[C@H]1C(=O)O, which “activity change, negative = cytotoxic” value is on record?
**A.** 6.28%
